Experimental findings from PubChem BioAssay (Tox21) are described below.

Records with an inconclusive call do not appear. A number with no mark means an inactive call. Calls of active or inactive are those of the source. Unless noted, the call rests on the fitted dose curve; in most records, active means well fitted curve in the direction sought with a large enough effect in the repeat runs; inconclusive means weak or mixed curves; inactive means no such curve, though single readings can be large; an effect the other way counts as inactive or inconclusive.

The nature of test [1]: qHTS assay to identify small molecule agonists of the vitamin D receptor (VDR) signaling pathway - cell viability counter screen (AID 743224). Further: nearly all actives have a fitted effect of over 50% in size. Further: potency means the concentration at half of the fitted maximal effect. The method in brief:
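VDR-bla cells were preincubated 4 h at 37C/5% CO2, then exposed to compounds for 16 h. After the 2 h room-temperature bla FRET read, CellTiter-Glo was added to the same wells and luminescence read after 30 min.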

A short description of test [2]: qHTS assay to identify small molecule antagonists of the vitamin D receptor (VDR) signaling pathway - cell viability counter screen (AID 743225). Further: nearly all actives have a fitted effect of over 50% in size. Further: potency means the concentration at half of the fitted maximal effect. In outline: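 Viability counter screen run in the same wells as the beta-lactamase reporter assay: HEK 293T VDR-UAS-bla cells, 16 h compound exposure at 37C with 3 nM (final) 1-alpha,25-dihydroxyvitamin D3. CellTiter-Glo luminescence, 30 min, room temperature.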

The nature of test [3]: qHTS assay to identify small molecule agonists of the NFkB signaling pathway (AID 1159509; active means well fitted curve in the direction sought with a large enough effect in the signal ratio in the repeat runs, not every such curve was filed as active; the % refers to the signal ratio; further: series mostly up to about 61 µM). In outline: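 ME-180 NFkB-bla, 2,000 cells/well, overnight plating; cpd pinned in DMSO, 5 h 37 C; B/G FRET substrate 1.5 h RT; ex 405, em 460/530 nm.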
Test [4] is described as follows: qHTS assay to identify small molecule agonists of the NFkB signaling pathway - cell viability counter screen (AID 1159515; calls by dose curve; further: series mostly up to about 61 µM; nearly all actives have a fitted effect of over 55% in size). The method in brief:
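NFkB-bla ME-180 cells, 2,000/well, were plated overnight at 37 C, 5% CO2, then exposed to compounds in DMSO for 5 hr. After the bla FRET read, CellTiter-Glo was added to the same wells; luminescence was read after 30 min at room temperature.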

A short description of test [5]: qHTS assay to identify small molecule agonists of the endoplasmic reticulum stress response signaling pathway - cell viability counter screen (AID 1159517; calls by dose curve; further: nearly all actives have a fitted effect of over 50% in size; further: potency means the concentration at half of the fitted maximal effect). The method in brief:
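ESRE-bla HeLa cells, 1,500 per well, seeded overnight then treated with compounds for 5 hr at 37 C. After the beta-lactamase read, viability in the same wells is measured by CellTiter-Glo luminescence after 30 min at room temperature.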

Test [6] in a line: qHTS assay to identify small molecule antagonists of the retinoid-related orphan receptor gamma (ROR-gamma) signaling pathway - cell viability counter screen (AID 1159520). Further: nearly all actives have a fitted effect of over 50% in size. The method in brief:
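Tet-on ROR gamma CHO cells were given compounds for 2 hr, then doxycycline hyclate at 1 uM final, and incubated 16 hr at 37 C. Viability was measured as ATP content by CellTiter-Glo luminescence.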

The target of test [7] is Nuclear receptor ROR-gamma (Homo sapiens) (UniProt P51449). Kind of test: qHTS assay to identify small molecule antagonists of the retinoid-related orphan receptor gamma (ROR-gamma) signaling pathway (AID 1159521; further: nearly all actives have a fitted effect of over 50% in size; further: potency means the concentration at half of the fitted maximal effect). In outline:
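Luminescence readout (ONE-Glo, 30 min RT) after 16 h doxycycline induction; loss of signal scored as antagonism. CHO cells with TET-inducible RORγ and RORE-LUC reporter; compounds added 2 h before 1 uM final doxycycline.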

A short description of test [8]: qHTS assay to identify small molecule agonists of the AP-1 signaling pathway - cell viability counter screen (AID 1159525; calls by dose curve; further: nearly all actives have a fitted effect of over 55% in size). The method in brief:
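AP-1-bla ME-180 cells in Opti-MEM with 0.5% dialyzed FBS, compound exposure 5 h at 37 C in 15-point titration. Viability read in the same wells as ATP content by CellTiter-Glo luminescence, normalised to tetra-n-octylammonium bromide and DMSO controls.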

Test [9] is described as follows: qHTS assay to identify small molecule agonists of the AP-1 signaling pathway (AID 1159526; calls by dose curve).
The target of test [10] is Retinoic acid receptor RXR-alpha (Homo sapiens) (UniProt P19793). Kind of test: qHTS assay to identify small molecule agonists of the RXR signaling pathway (AID 1159527; calls by dose curve; further: nearly all actives have a fitted effect of over 35% in size). In outline: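 Agonist mode; 9-cis retinoic acid positive control. HEK 293T UAS-bla reporter cells, 2% charcoal-stripped FBS, 16 hr compound exposure at 37 C/5% CO2. LiveBLAzer B/G FRET substrate 2 hr RT; ex 405, em 460/530 nm.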
Sequence of Retinoic acid receptor RXR-alpha (Homo sapiens) (P19793 whole entry, looked up): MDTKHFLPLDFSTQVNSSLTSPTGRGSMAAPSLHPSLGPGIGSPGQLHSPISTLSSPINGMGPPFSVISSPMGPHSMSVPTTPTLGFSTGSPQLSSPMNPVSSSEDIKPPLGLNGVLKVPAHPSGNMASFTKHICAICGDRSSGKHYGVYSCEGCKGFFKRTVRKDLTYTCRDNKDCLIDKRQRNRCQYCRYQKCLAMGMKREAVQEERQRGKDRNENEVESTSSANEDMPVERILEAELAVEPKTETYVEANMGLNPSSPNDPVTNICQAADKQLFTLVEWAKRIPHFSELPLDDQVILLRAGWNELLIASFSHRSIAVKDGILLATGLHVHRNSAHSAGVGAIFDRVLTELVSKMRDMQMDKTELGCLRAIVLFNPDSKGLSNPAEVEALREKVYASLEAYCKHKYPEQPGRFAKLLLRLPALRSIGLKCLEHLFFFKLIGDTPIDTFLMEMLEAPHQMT

The nature of test [11]: qHTS assay to identify small molecule agonists of the RXR signaling pathway - cell viability counter screen (AID 1159529). Further: nearly all actives have a fitted effect of over 50% in size. Further: potency means the concentration at half of the fitted maximal effect. The method in brief: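 Luminescence from CellTiter-Glo (30 min, RT) measured viability in the same wells as the beta-lactamase reporter readout. Cells: GeneBLAzer RXR-alpha HEK 293T, 2% charcoal-stripped FBS. Compound exposure 16 hr, 37 C.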
The nature of test [12]: qHTS assay to identify small molecule antagonists of the retinoid acid receptor (RAR) signaling pathway - cell viability counter screen (AID 1159551). Further: nearly all actives have a fitted effect of over 35% in size. In outline:
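C3RL4 cells were seeded overnight at 37 C, then treated with compounds plus 1 uM (final) retinol for 6 h at 37 C. Viability was read as ATP by CellTiter-Glo luminescence after 30 min at room temperature.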

Test [13] in a line: qHTS assay to identify small molecule antagonists of the retinoic acid receptor (RAR) signaling pathway (AID 1159552; further: nearly all actives have a fitted effect of over 50% in size; further: potency means the concentration at half of the fitted maximal effect). The method in brief:
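Luminescence from a RARE luciferase reporter in C3RL4 cells served as read-out. Cells received compounds together with 1 uM final retinol and incubated 6 hr at 37 C before detection reagent was added for 30 min at room temperature.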

A short description of test [14]: qHTS assay to identify small molecule agonists of the retinoic acid receptor (RAR) signaling pathway (AID 1159553). In outline:
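C3RL4 cells carrying a RARE luciferase reporter were plated overnight at 37 C, then exposed to compounds in DMSO for 6 hr at 37 C and 5% CO2. Luminescence was read 30 min after luciferase reagent addition at room temperature.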

A short description of test [15]: qHTS assay to identify small molecule agonists of the endoplasmic reticulum stress response signaling pathway (AID 1159516; active means well fitted activation curve with a large enough effect in the signal ratio in the repeat runs, not every such curve was filed as active; the % refers to the signal ratio). In outline: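 CellSensor ESRE-bla HeLa cells, carrying a beta-lactamase reporter driven by the ER stress response element, were plated overnight and exposed to compounds for 5 hr at 37 C. Reporter activity was read as FRET substrate fluorescence after 2 hr at room temperature.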

Test [16] in a line: qHTS assay to identify small molecule antagonists of the estrogen related receptor (ERR) signaling pathway - cell viability counter screen (AID 1224818).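 Further: series mostly up to about 46 µM; viability measured after 17.5 h of compound exposure.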 In outline:
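ERR reporter cells plated 6 h at 37 C/5% CO2, then compounds in DMSO pin-transferred and incubated 17.5 h at 37 C. Viability read as CellTiter-Fluor fluorescence after 30 min at 37 C.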

The nature of test [17]: qHTS assay to identify small molecule antagonists of the estrogen related receptor signaling pathway with the pleiotropic PPARgamma coactivator (PGC) cell viability counter screen (AID 1224822; further: series mostly up to about 46 µM). In outline:
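PGC/ERR cells were seeded at 2,000 cells/well, rested 6 h at 37 C/5% CO2, then given compounds in DMSO by pin tool and incubated 17.5 h at 37 C. Viability came from CellTiter-Fluor fluorescence after 30 min.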

Take `CC(=O)NCCO`: the Potency entry in test [1], in test [2], in test [4], in [5], in test [6] and in test [7] was “inactive” each time. Moreover, the Potency entry in [8], in test [10], in test [11], in [12] and in test [13] was “inactive” in each case. Moreover, the compound was classed as inactive in test [3] and in test [9].
Regarding `N[C@@H](Cc1cc(I)c(O)c(I)c1)C(=O)O`, the Potency entry in test [1], in [2], in test [4], in test [5], in [6] and in test [7] was “inactive” each time. Besides, the Potency entry in test [8], in [10], in [11], in [12] and in test [14] was “inactive” in each case. Besides, the compound was called inactive in test [3] and in test [9].
`CC(C)(C)NCC(O)COc1cccc2c1C[C@H](O)[C@H](O)C2` (some centres undefined): the Potency result in test [1], in test [2], in [4], in test [5], in [6] and in test [7] was “inactive” in each case. Further, the Potency result in test [8], in test [10], in [11], in test [12], in test [13] and in [14] was “inactive” throughout. For the same compound, the result in test [3] and in test [9] was inactive.
On to `CC(C)(C)S`, for which the Potency result in test [1], in test [2], in [4], in [5], in test [6] and in test [7] was “inactive” throughout. Moreover, the Potency result in test [8], in test [10], in [11], in test [12], in test [13] and in [14] was “inactive” in each case. Further, the call in test [3] and in test [9] was inactive.
For `Oc1cccc2[nH]ccc12`, the Potency result in [1], in test [2], in [4], in test [5], in [6] and in test [7] was “inactive” each time. The Potency entry in test [8], in test [10], in test [11], in test [12], in test [13] and in test [14] was “inactive” throughout. The compound was classed as inactive in test [3] and in test [9].
In the case of `O[C@@H](CNC[C@H](O)[C@H]1CCc2cc(F)ccc2O1)[C@@H]1CCc2cc(F)ccc2O1`, the Potency in test [1] is 21.1 µM (active); in test [2], 21.3 µM (active); in [7] it was 23.7 µM (active); in [11] it was 19 µM (active); in test [13], 29.8 µM (active). The call in [3] and in test [9] was inactive. The Potency entry in test [4], in [15] and in test [8] was “inactive” throughout.
For `COC1CCC=CO1` (centres undefined), the Potency entry in test [1], in test [2], in test [4], in test [6], in test [7] and in [8] was “inactive” each time. Also, the Potency result in [10], in test [11], in [12], in test [13] and in test [14] was “inactive” in each case. The compound was classed as inactive in [3] and in test [9]. Also, the Potency in [5] is 55.3 µM (active).
In the case of `Cc1ccc(N(CC2=NCCN2)c2cccc(O)c2)cc1`, the Potency result in test [2], in test [4], in test [5], in [6], in [7] and in test [8] was “inactive” throughout. Moreover, the Potency entry in test [10], in [11], in [12], in test [13] and in [14] was “inactive” in each case. In addition, the compound was classed as inactive in [3], in [9], in [16] and in test [17].
With `CC1CCC(C(C)CS)CC1S` (centres undefined), the Potency result in [1], in [2], in test [4], in test [6], in test [7] and in [8] was “inactive” each time. Moreover, the Potency result in test [10], in [11], in test [12], in test [13] and in [14] was “inactive” in each case. Moreover, the call in test [3] and in [9] was inactive. Further, in test [5], the Potency was 19.5 µM (active).
With `COc1cc(S(=O)(=O)Nc2ccccc2)c(OC)cc1N`, the Potency entry in test [1], in [4], in [5], in test [6], in [7] and in test [8] was “inactive” each time. Moreover, the Potency result in test [10], in [11], in test [12], in test [13] and in test [14] was “inactive” throughout. The compound was called inactive in test [3] and in test [9].
